Inconclusive results are not listed. Calls of active or inactive are those of the source. The call rests on the fitted dose curve; in most records, active means well fitted inhibition curve with a large enough effect; inconclusive means small, poorly fitted or top-dose-only effect; inactive means flat fitted curve, though single readings scatter.

Chain of DNA dC->dU-editing enzyme APOBEC-3G (Homo sapiens) (Q9HC16 whole entry, looked up): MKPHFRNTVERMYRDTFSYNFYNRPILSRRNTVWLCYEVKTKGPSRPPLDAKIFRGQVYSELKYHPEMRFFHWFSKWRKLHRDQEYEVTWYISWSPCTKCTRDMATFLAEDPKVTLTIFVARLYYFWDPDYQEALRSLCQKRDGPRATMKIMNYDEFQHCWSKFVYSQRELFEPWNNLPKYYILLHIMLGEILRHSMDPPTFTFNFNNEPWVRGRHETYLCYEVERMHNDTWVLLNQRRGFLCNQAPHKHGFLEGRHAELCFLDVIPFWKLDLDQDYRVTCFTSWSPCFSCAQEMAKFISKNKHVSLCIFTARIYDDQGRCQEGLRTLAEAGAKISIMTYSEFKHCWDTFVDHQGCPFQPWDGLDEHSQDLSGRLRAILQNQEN
Chain of Ubiquitin carboxyl-terminal hydrolase 1 (Homo sapiens) (O94782 whole entry, looked up): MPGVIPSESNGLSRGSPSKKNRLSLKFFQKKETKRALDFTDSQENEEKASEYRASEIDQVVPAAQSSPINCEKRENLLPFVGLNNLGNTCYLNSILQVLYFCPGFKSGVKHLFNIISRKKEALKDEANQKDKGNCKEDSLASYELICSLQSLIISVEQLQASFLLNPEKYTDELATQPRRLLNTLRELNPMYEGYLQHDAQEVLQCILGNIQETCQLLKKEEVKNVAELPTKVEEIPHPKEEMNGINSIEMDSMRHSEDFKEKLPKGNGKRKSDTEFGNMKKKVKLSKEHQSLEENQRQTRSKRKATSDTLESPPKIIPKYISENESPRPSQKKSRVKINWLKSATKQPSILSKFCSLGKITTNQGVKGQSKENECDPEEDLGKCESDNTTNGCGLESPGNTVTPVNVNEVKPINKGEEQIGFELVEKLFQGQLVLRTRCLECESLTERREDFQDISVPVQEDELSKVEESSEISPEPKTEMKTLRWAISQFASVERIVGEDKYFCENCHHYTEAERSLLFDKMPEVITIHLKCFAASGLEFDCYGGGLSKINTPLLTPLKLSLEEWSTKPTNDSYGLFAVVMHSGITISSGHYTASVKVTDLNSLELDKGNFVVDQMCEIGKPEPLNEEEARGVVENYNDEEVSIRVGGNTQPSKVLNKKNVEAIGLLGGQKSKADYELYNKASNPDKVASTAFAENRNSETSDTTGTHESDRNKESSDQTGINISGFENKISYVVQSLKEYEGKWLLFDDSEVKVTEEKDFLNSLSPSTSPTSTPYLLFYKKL

The target of the first experiment is Ubiquitin carboxyl-terminal hydrolase 1 (Homo sapiens) (UniProt O94782). The experiment can be described thus: Inhibitors of USP1/UAF1: Pilot qHTS (AID 504865). Further: nearly all actives have a fitted effect of over 35% in size. Further: potency means the concentration at half of the fitted maximal effect.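 On activity change, negative = inhibition: rhodamine fluorescence freed from ubiquitin-rhodamine substrate followed over time; top concentration of the series differs between compounds; on the % scale 0 is the no-effect control and ±100 the full control effect.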 The conditions noted are these: purified USP1/UAF1, Ub-rhodamine cleavage fluorescence; series mostly up to 114 µM; activity change, negative = inhibition: at the top concentration. Put shortly:
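Kinetic fluorescence assay: 1nM USP1/UAF1, 15 min compound preincubation, then 150nM Ub-Rho; 480/540 nm.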
Take `CCOc1ccc2c3c1O[C@H]1[C@@H](O)C=C[C@H]4[C@@H](C2)N(C)CC[C@@]341`: the “activity change, negative = inhibition” value was -8.08% (inactive).
Turning to `O=C(CCl)c1ccc(Oc2ccc(C(=O)CCl)cc2)cc1`, the Potency was 56.2 µM (active).
As for `CC(N)Cc1ccc(O)cc1` (centres undefined), the “activity change, negative = inhibition” value is 4.66% (inactive).
Same read-out and setting: with `S=C(S)N1CCNCC1` the figure was -0.65% (inactive).
As for `[O]=[Cr](=[O])([OH])[O][Cr](=[O])(=[O])[OH]`, the Potency is 25.1 µM (active).
For `O=[N+]([O-])c1ccccc1`, the “activity change, negative = inhibition” value is -8.76% (inactive).
On the same count and under the same terms, to `CCOC(=O)c1ccccc1C(=O)OCC` belongs -6.46% (inactive); to `Clc1ccccc1Cl`, -0.849% (inactive); to `CN1[C@@H]2CC[C@H]1CC(OC1c3ccccc3CCc3ccccc31)C2` (some centres undefined), -14.8% [at 54.9 µM] (inactive).
The same measure, in the same setting: to `CCC1(c2ccccc2)C(=O)NC(=O)N(C)C1=O` (centres undefined) belongs -6.05% (inactive); to `O=CC=O`, -3.17% (inactive).

The target in a further experiment is DNA dC->dU-editing enzyme APOBEC-3G (Homo sapiens) (UniProt Q9HC16). The experiment can be described thus: qHTS for inhibitors of Vif-A3G interactions: Validation (AID 588379). Further: 0% is about no effect. The conditions noted are these: Vif-A3G protein interaction assay; series mostly up to 46.1 µM; activity change, negative = inhibition: at the top concentration. Put shortly:
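HeLa cells stably expressing Vif and A3G-eYFP, 700 cells/well, incubated overnight at 37 deg C, then exposed to compound overnight at 37 deg C. Inhibition of Vif-mediated degradation read as increased yellow fluorescence (Ex 488/Em 500-530) by laser-scanning cytometry.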
(In general: qHTS replaces the single test concentration by a dilution series.)
On to `O=c1ccc2[nH]cc(C3=CCNCC3)c2[nH]1`, for which the “activity change, negative = inhibition” value is 0.373% (inactive).
Still for that read-out and setting: to `Cc1cc(C)cc(C(=O)OC2C[C@H]3CC[C@@H](C2)N3C)c1` (some centres undefined) belongs 0.915% (inactive); to `O=C1C=C2C=C[C@@H]3C[C@@]2(O1)[C@H]1CCCCN31`, -12.2% (inactive).

(Values after PubChem BioAssay (NCATS).)
